Where “and” joins values, the source holds several entries; their conditions need not be identical. Equal values may be shown once. Results filed as inconclusive are left out. A structure can be active in one record and inactive in another. Calls of active or inactive are those of the source. Calls come from the whole dose curve; as a rule, active = well fitted curve in the direction sought with a large enough effect; inconclusive = small, poorly fitted or top-dose-only effect, or another doubt; inactive = no such curve, though single readings can be large; an effect the other way counts as inactive or inconclusive.
How the values were obtained:
[1] = qHTS for compounds that reverse cellular toxicity of Amyloid beta (A-beta) peptide in yeast: LOPAC Validation Assay (AID 720559);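 note: plate controls were DMSO for no effect and equimolar ferric chloride plus clioquinol rescue for full effect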
Summary of the method: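 Here, A-beta-toxic yeast grow with test compounds at 30 C for 48 hr before optical density at 600 nm is recorded; data are normalized against DMSO and the FeCl3-clioquinol control.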

[2] = qHTS for Activators of Parkin Expression: LOPAC Validation Assay (NLuc Reporter) (AID 720572;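 note: 0% = DMSO and 100% = positive control compound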)
Summary of the method: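 Parkin promoter-driven FLuc/NLuc neuronal reporter cells; 24 h plating, 7-pt dose response, 24 h at 37 C/5% CO2; FLuc then NanoLuc reagent, 10 min each, luminescence; DMSO/positive control normalized.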

[3] = qHTS for Activators of Parkin Expression: LOPAC Validation Assay (FLuc Reporter) (AID 720573;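 note: 0% = DMSO and 100% = positive control compounds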)
Summary of the method: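 Readout is FLuc luminescence from neuronal reporter cells (Parkin promoter, FLuc plus NLuc) after 24 h compound exposure in dose response. Values normalized to neutral DMSO and positive-control compounds.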

[4] = molecular target: T1, Hexokinase-4 (Homo sapiens) + Glucokinase regulatory protein (Homo sapiens) (UniProt P35557+Q14397); assay: qHTS assay for inhibitors of recombinant human GCK-GKRP interaction: ADP-Glo assay (AID 743206);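 note: plate controls were DMSO plus enzyme for no effect and no enzyme for full effect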
Summary of the method: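 GST-GCK and FLAG-GKRP (15 nM each in the dispensed mix, with 2 uM S6P) react with 0.4 mM ATP and 5 mM glucose (final) in Hepes pH 7.6 for 60 min at room temperature. ADP is measured by ADP-Glo luminescence.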

[5] = molecular target: T1, Hexokinase-4 (Homo sapiens) + Glucokinase regulatory protein (Homo sapiens); assay: qHTS assay for inhibitors of recombinant human GCK-GKRP interaction: HTRF assay (AID 743207);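 note: 0% = DMSO with GCK present and -100% = DMSO wells lacking GCK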
Summary of the method: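 Titration screening format: recombinant GST-GCK and FLAG-GKRP at 5 nM, S6P at 2 uM, labelled anti-tag antibodies, 60 min at RT, dual-wavelength HTRF readout.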

[6] = qHTS Assay for Identifying Gametocytocidal Compounds (AID 743244); note: potency is the fitted concentration of half-maximal effect;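 for max response: % is set by controls: 0 for no effect and ±100 for the full control effect; actives lower the fluorescent signal which means gametocytes are killed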; details: P. falciparum 3D7 stage III-V gametocytes, alamarBlue, 72 h; max response: stronger effect = lower value
Summary of the method: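 Compounds are pinned into medium, gametocytes (stage III–V, 3D7, 20,000 cells/well) added, and plates held 72 h at 37 °C in 5% CO2. AlamarBlue follows for 24 h before fluorescence reading.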

[7] = molecular target: T1, Hexokinase-4 (Homo sapiens) + Glucokinase regulatory protein (Homo sapiens); assay: qHTS assay for inhibitors of recombinant human GCK-GKRP interaction: Diaphorase-coupled assay (AID 743205)
Summary of the method: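 Signal derives from resorufin generated by diaphorase, linked to GCK turnover of glucose (5 mM) and ATP (0.4 mM). Enzyme complex was added after a 20-minute compound preincubation and monitored for 30 minutes.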

T1 sequence (P35557 whole entry, looked up): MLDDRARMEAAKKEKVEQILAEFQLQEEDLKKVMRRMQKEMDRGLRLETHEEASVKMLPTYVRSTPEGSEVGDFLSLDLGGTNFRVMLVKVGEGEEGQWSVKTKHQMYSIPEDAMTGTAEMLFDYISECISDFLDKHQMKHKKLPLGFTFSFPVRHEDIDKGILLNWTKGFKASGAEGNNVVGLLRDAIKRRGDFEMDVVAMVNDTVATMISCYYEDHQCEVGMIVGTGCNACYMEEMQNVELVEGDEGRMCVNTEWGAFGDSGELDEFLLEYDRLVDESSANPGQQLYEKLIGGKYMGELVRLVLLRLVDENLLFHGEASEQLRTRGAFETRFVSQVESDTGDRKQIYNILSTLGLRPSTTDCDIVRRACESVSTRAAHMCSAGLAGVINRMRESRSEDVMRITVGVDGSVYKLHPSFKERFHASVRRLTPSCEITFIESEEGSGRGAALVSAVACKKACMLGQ
T1 sequence (Q14397 whole entry, looked up): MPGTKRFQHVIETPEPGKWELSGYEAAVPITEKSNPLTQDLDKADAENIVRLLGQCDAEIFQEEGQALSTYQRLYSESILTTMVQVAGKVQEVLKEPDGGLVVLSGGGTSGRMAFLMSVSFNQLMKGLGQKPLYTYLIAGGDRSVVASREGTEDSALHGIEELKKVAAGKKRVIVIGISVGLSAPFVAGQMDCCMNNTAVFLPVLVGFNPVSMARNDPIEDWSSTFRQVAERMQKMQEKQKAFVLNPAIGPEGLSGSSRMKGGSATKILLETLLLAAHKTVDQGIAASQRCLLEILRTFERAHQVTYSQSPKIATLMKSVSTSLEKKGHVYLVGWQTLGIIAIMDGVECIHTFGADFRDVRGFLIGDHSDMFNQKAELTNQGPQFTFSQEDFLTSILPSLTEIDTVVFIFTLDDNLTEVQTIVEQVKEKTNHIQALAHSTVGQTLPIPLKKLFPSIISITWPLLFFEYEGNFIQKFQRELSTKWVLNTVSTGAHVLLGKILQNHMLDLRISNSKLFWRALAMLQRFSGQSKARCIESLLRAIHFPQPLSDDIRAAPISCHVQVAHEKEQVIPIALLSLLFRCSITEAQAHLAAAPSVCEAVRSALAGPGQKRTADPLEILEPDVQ

CCOC(=O)Nc1ccc(NCc2ccc(F)cc2)nc1N
inactive: outcome [1] | outcome [2] | Potency [3] | Potency [4] | Potency [5]

CC(C)(C)C(=O)Oc1ccc(S(=O)(=O)Nc2ccccc2C(=O)NCC(=O)O)cc1
inactive: max response [6] 3.13%

CC(C)NCC(O)COc1ccc(CCOCC2CC2)cc1 (stereo not drawn)
inactive: outcome [1] | outcome [2] | Potency [3] | Potency [7] | Potency [4] | max response [6] -0.0756% and 27.3%

COC(=O)Nc1nc2ccc(C(=O)c3cccs3)cc2[nH]1
inactive: outcome [1] | outcome [2] | Potency [3] | Potency [7] | Potency [4] | Potency [5] | max response [6] 22.4% and 23.7%

Cc1ccccc1N1C(=O)c2cc(S(N)(=O)=O)c(Cl)cc2NC1C (stereo not drawn)
inactive: outcome [1] | outcome [2] | Potency [3] | Potency [7] | Potency [4] | Potency [5] | max response [6] 6.66% and 10.8% and 1.37%

Cc1cc(C(C)(C)C)cc(C)c1CC1=NCCN1
inactive: outcome [1] | outcome [2] | Potency [3] | Potency [7] | Potency [4] | Potency [5] | max response [6] 3.97% and -5.84%

COc1ccc(C2CNC(=O)C2)cc1OC1CCCC1 (stereo not drawn)
inactive: outcome [1] | outcome [2] | Potency [3] | Potency [7] | Potency [4] | Potency [5] | max response [6] 8.29% and 32.6%

CC(=O)OCC(CCn1cnc2cnc(N)nc21)COC(C)=O
inactive: max response [6] 13.8%

C[C@@H]1CC(=O)NN=C1c1ccc(NN=C(C#N)C#N)cc1
inactive: max response [6] 16.6%

CC[N+](CC)(CC)CCOc1cccc(OCC[N+](CC)(CC)CC)c1OCC[N+](CC)(CC)CC
inactive: outcome [1] | outcome [2] | Potency [3] | Potency [7] | Potency [4] | Potency [5] | max response [6] 4.54% and -6.53%

CN1CCN(C2=Nc3cc(Cl)ccc3Nc3ccccc32)CC1
inactive: outcome [1] | outcome [2] | Potency [3] | max response [6] -2.07% and 20.9%

O=C(C1CCCCC1)N1CC(=O)N2CCc3ccccc3C2C1 (stereo not drawn)
inactive: outcome [1] | max response [6] 3.64% and 8.77%

CN1C(C(=O)Nc2ccccn2)=C(O)c2ccccc2S1(=O)=O
inactive: outcome [1] | Potency [3] | Potency [7] | Potency [4] | Potency [5] | max response [6] -1.29% and 1.85%

Clc1ccc2c(c1)C(N1CCNCC1)=Nc1ccccc1O2
active: Potency [6] 794 nM
inactive: outcome [1] | outcome [2] | Potency [3] | Potency [7] | Potency [4] | Potency [5] | max response [6] -3.09%

Clc1ccccc1C(c1ccccc1)(c1ccccc1)n1ccnc1
active: Potency [6] 2.51 µM and 2.09 µM
inactive: outcome [1] | outcome [2] | Potency [3] | Potency [7] | Potency [4] | Potency [5]

CC(C(=O)O)c1cccc(C(=O)c2ccccc2)c1 (stereo not drawn)
inactive: outcome [1] | outcome [2] | Potency [3] | max response [6] 3.48% and 27.8%

O=C(c1ccc(F)cc1)C1CCN(CCn2c(=O)[nH]c3ccccc3c2=O)CC1
inactive: outcome [1] | outcome [2] | Potency [3] | Potency [7] | Potency [4] | Potency [5] | max response [6] 7.32% and -5.52%

CCCNCC(O)COc1ccccc1C(=O)CCc1ccccc1 (stereo not drawn)
active: Potency [6] 3.16 µM and 1.78 µM
inactive: outcome [1] | outcome [2] | Potency [3] | Potency [7] | Potency [4] | Potency [5]

Nc1nc2c(ncn2COC(CO)CO)c(=O)[nH]1
inactive: outcome [1] | outcome [2] | Potency [3] | Potency [7] | Potency [4] | Potency [5] | max response [6] -13.4% and 3.21%

CS(=O)(=O)Nc1ccc([N+](=O)[O-])cc1Oc1ccccc1
inactive: outcome [1] | outcome [2] | Potency [3] | Potency [7] | Potency [4] | Potency [5] | max response [6] -0.179% and 5.92%
